Most compounds without a hit are left out; they make up all but 0.93% or so of the library.
HIF activator: HIF pathway transcriptional activators, primary screen, cell-based, U2OS HRE-luciferase, luminescence; 300,000 tested, 0.32% active; AID 1910, 2009; activation, % at 7.5 µM (by protocol); U2OS HRE-luciferase reporter; normalized: DMSO 0%, desferrioxamine 100%;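 active = mean activation of at least 10% of the iron chelator positive control signal, with at least half of replicates also reaching 10%; inconclusive = mean and replicate majority disagree about reaching 10%; inactive = mean and most replicates under 10%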
F508del corr: F508del CFTR correction, initial screen, CFBE line, single point; CFBE cells, YFP halide quenching; stimulated with forskolin plus potentiator P3; % fluorescence drop versus neutral controls; activity (quench increase), % at 7.58 µM; 350,000 tested, 0.36% active; AID 720511, 2013;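 active = mean added fluorescence quench of at least 8% versus neutral control, with both replicates also reaching 8%; inconclusive = only one of the mean or replicate conditions met; inactive = mean below 8% and not both replicates reaching 8%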;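 also: cells transiently co-express mutant CFTR-F508del with the halide-sensitive YFP; corrector assay measuring rescue of mutant channel to the surface after 24 h compound exposure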
Jurkat NFkB inh: inhibitors of induced NF-kB luciferase reporter, primary screen, TCR NF-kB activation inhibitor project, cell-based, luminescence, uHTS; AID 435003, 2010; 330,000 tested, 0.53% active; inhibition, % at 4 µM; Jurkat, PMA/ionomycin-induced NF-kB luciferase reporter; in the data active = inhibition above about 50%
697 NFkB inh: inhibitors of PMA/ionomycin-induced NF-kB reporter, 697 cells, primary screen, B-cell NF-kB inhibitor project, cell-based, luminescence, uHTS. 697 B-cell NF-kB luciferase reporter, 16 h. inhibition, % at 4 µM. 330,000 tested, 0.33% active; in the data active = inhibition above about 35%
Jurkat NFkB conf: PMA/ionomycin-induced NF-kB reporter inhibitors, Jurkat retest, confirmation, T-cell NF-kB inhibitor project, cell-based, luminescence, single concentration; shares compounds with Jurkat NFkB inh; Jurkat NF-kB luciferase, 16 h; inhibition, % at 4 µM; 2,700 tested, 27% active; AID 435020, 2010;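 active = inhibition reaching about 45% at 4 µM in either replicate, limit read from the data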;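 also: plate controls were PMA/ionomycin stimulated DMSO wells for no effect and unstimulated DMSO wells for full effect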
* marks the source's active call; other numbers are inactive results; ? = inconclusive; nt = no result given.

SMILES	HIF activator	F508del corr	Jurkat NFkB inh	697 NFkB inh	Jurkat NFkB conf
O=C(O)c1ccc(N/N=C/c2ccc3c(c2)OCO3)cc1	-3.4	-1.3	75.2*	29.3	43.1
CCOc1ccc2c(c1)sc(N)[n+]2Cc1cc(C)cc2cccnc12	-1.7	?	62.4*	-80.1	51.2*
Cc1cc(N2CCCCC2)n2nc(C)c(-c3ccccc3)c2n1	0.8	nt	-16.6	-23.9	nt
COCCNC(=O)NC12CC3CC(CC(C3)C1)C2	-0.2	-4.5	12.8	17.6	nt
O=C(Nc1ccc(CN2CCOCC2)cc1)c1ccc(Cl)cc1	4.5	-1.0	-41.5	-73.1	nt
CC1CCCN(c2ncnc3c2cnn3-c2ccc(Cl)cc2)C1 (stereo not drawn)	-2.6	-0.1	59.8*	-7.7	86.8*
CCOC(=O)C1CCN(C(=O)CSc2cc(=O)n(CC)c3ccccc23)CC1	-0.3	nt	-12.8	15.8	nt
O=c1c2ccccc2oc2ccc(-c3ccc4[nH]ccc4c3)cc12	4.1	-1.9	-171.8	-217.9	-89.9
C=CCN1C(=O)c2ccccc2Sc2ccc(C(=O)NC(C)C)cc21	0.0	-0.2	-37.1	-0.8	nt
N#Cc1ccccc1Sc1ccccc1C(=O)Nc1ccc2ccccc2c1	-0.4	3.2	4.9	16.5	nt
Cc1ccc(C(=O)N(Cc2ccco2)c2c(N)n(Cc3ccccc3)c(=O)[nH]c2=O)cc1	nt	1.0	nt	nt	nt
CCN(CC(=O)Nc1cccc(F)c1)CC(=O)Nc1ccc2c(c1)OCCO2	nt	-4.6	nt	nt	nt
O=[N+]([O-])c1ccc(NN=Cc2cccc3ccccc23)nc1	nt	-1.0	nt	nt	nt
Cc1cc(N2CCC(C)CC2)nc(NCc2ccccc2)n1	-0.4	-11.5	53.3*	-27.6	4.2
C[C@@H]1CN([C@H](C)CO)C(=O)c2cc(NC(=O)NC3CCCCC3)ccc2O[C@@H](C)CCCCO[C@H]1CN(C)Cc1ccccc1	nt	-1.3	nt	nt	nt
Cc1oc2c(c1C(=O)NCc1cccnc1)C(=O)c1ccccc1C2=O	-3.3	nt	88.2*	28.9	84.5*
CCOc1ccc2[nH]c3c(N4CCc5ccccc5C4)ncnc3c2c1	1.8	4.3	51.6*	-24.2	21.4
COc1cc(-c2noc(C)c2-c2ccc3[nH]ccc3c2)cc(OC)c1OC	0.1	nt	65.5*	-7.7	51.2*
Cc1[nH]c2ccccc2c1/C=N/NC(=O)c1cc(-c2ccncc2)nc2ccccc12	2.1	2.2	55.7*	8.1	12.1
Cc1oc(-c2ccc(Cl)cc2)nc1CS(=O)CC(=O)NCCCN1CCCC(C)C1 (stereo not drawn)	3.5	-0.3	2.7	-7.2	nt
COC(=O)Cc1ccc(NC(=O)c2ccccc2Cl)cc1	-0.4	nt	-1.5	34.3	nt
CCN(C(=O)CN1C(=O)NC2(CCCc3ccccc32)C1=O)c1ccc(F)cc1 (stereo not drawn)	nt	-1.2	-15.6	20.3	nt
COc1cc(NC(=O)N2CCNC2=O)cc(C(=O)Nc2cccc(C(F)(F)F)c2)c1	0.6	8.0*	67.0*	-7.9	51.1*
O=C(Nc1ccc(Cl)cc1)N[C@H]1CC[C@H](CCNC(=O)c2cc(Cl)cc(Cl)c2)O[C@@H]1CO	nt	5.3	nt	nt	nt
Cc1cc(C)nc(SCC(=O)Nc2ccnc3ccccc23)n1	0.1	-1.4	63.9*	23.3	64.7*
SMILES	HIF activator	F508del corr	Jurkat NFkB inh	697 NFkB inh	Jurkat NFkB conf
Oc1c(CNc2ccccc2)cc(COCc2ccccc2)c2cccnc12	nt	7.1	10.3	-29.3	nt
CCCC#Cc1ccc([C@@H]2[C@H]3CN(C(=O)Nc4ccc(F)cc4)CC(=O)N3[C@H]2CO)cc1	nt	2.7	nt	nt	nt
Oc1ccc(Nc2nc3ccccc3nc2Nc2ccc(O)cc2)cc1	-7.6	nt	84.1*	-127.4	54.4*
COc1cccc(N2CCN(C(=O)c3ccc(CS(=O)c4ccc(Cl)cc4)o3)CC2)c1 (stereo not drawn)	-1.1	8.4*	51.3*	0.0	14.2
CCN1/C(=C/c2ccc3cc(C)ccc3[n+]2CC)Sc2ccc3sccc3c21	1.2	nt	92.2*	-13.4	64.5*
CCCNC(=O)N1CC2(CN(CC3CCCCC3)C2)c2c(n(C)c3cc(OC)ccc23)[C@@H]1CO	nt	1.8	nt	nt	nt
COc1ccc2[nH]c3c(N4CCC(O)(c5cccc(C(F)(F)F)c5)CC4)ncnc3c2c1	3.1	nt	50.8*	0.4	23.1
Fc1ccc(NC(=S)Nc2ccc(Cl)cc2Cl)cc1	0.6	nt	7.4	-13.4	nt
COC(=O)c1ccccc1NC1=C/C(=N\S(=O)(=O)c2cccs2)c2ccccc2C1=O	0.1	0.3	51.7*	16.7	65.5*
C/C(=N\Nc1nc(C(C)(C)C)cs1)c1ccc(O)cc1	1.8	2.2	2.7	0.9	nt
COc1cccc(-c2ccc([C@H]3[C@H]4CN(C(=O)C5CCCCC5)CC(=O)N4[C@H]3CO)cc2)c1	nt	-0.3	nt	nt	nt
CC(C)NC(=O)N(C)C[C@H]1Oc2cc(-c3cccnc3)ccc2S(=O)(=O)N([C@H](C)CO)C[C@H]1C	nt	-4.9	nt	nt	nt
CCn1cc(C(=O)NC2CCCc3c2cnn3-c2cccc(C)c2C)cn1 (stereo not drawn)	0.0	4.1	73.8*	-25.8	66.2*
COC(=O)CSc1nc2ccc(C)cc2cc1C#N	-0.9	-1.9	-180.5	-152.9	-111.3
COc1cccc(N2CCN(C(=O)c3ccc(CS(=O)c4ccc(C)cc4)o3)CC2)c1 (stereo not drawn)	-0.5	9.6*	53.5*	20.4	8.2
CCOc1ccc(N/C(N)=N/c2nc(CSc3nnc(C)s3)cc(=O)[nH]2)cc1	2.2	?	74.0*	0.6	50.2*
COc1ccc2[nH]c3c(c2c1)CCNC3c1ccc([N+](=O)[O-])o1 (stereo not drawn)	-10.3	-6.1	-1.3	4.3	nt
CCOC(=O)CSC1=C(C#N)C(c2ccc(C)o2)CC(=O)N1 (stereo not drawn)	2.2	5.5	58.1*	-21.4	17.0
O=C(N/N=C(\c1ccccc1)c1cccnc1)c1ccc(O)cc1	-0.6	-2.2	-1.2	18.4	nt
CC=Cc1ccc2n(c1=O)C[C@H]1[C@H](CO)[C@@H](C(=O)NCCc3ccccc3)N(CCC)[C@@H]21 (mixture of isomers)	nt	-2.8	nt	nt	nt
O=C(CCN1CCCCC1)N[C@@H]1CC[C@H](CCn2cc(-c3ccc(F)cc3)nn2)O[C@H]1CO	nt	-2.1	nt	nt	nt
COc1ccc(N=C2S/C(=C\c3ccc(N4CCOCC4)o3)C(=O)N2CCc2c[nH]c3ccccc23)cc1	-3.7	nt	100.0*	-37.5	39.0
C[C@@H]1CN([C@H](C)CO)S(=O)(=O)c2ccc(C#CC3CCCCC3)cc2O[C@@H]1CN(C)C	nt	-0.1	nt	nt	nt

Bioassay records (PubChem BioAssay)
